A number with no mark means an inactive call. For part of these data: Results with a measured potency or affinity are listed apart. Calls of active or inactive are those of the source. Unless noted, how the calls were made is not given here.

As usually defined, the inhibition is the change of the read-out against control, counted positive when it falls.

A short description of assay [1]: antimalarial activity against Dd2 strain (AID 2302;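 active means growth inhibition above 50% at the single 2 µM test dose, taken to imply half-maximal potency below 2 µM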;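 further: 0% = DMSO untreated growth and 100% = chloroquine plus artemisinin killed control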). As to conditions: P. falciparum Dd2 in RBCs, LDH growth readout, 72 h; at 2 µM; hits give high values.
Assay [2] can be described thus: HepG2 cytotoxicity, primary screen, cytotoxicity control for P. falciparum antimalarial project, cell-based, ATP luminescence (AID 2303;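 active means inhibition above 50%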;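 further: 0% = DMSO wells and 100% = digitonin-killed cells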). The note with it: HepG2 viability, 24-48 h, at 10 µM, hits give high values.
Assay [3] concerns the target L-lactate dehydrogenase (Plasmodium falciparum (isolate CDC / Honduras)) (UniProt Q27743). The assay can be described thus: PfLDH activity inhibition – cell lysate, 3D7 strain, counter-screen for P. falciparum growth inhibition project (AID 2304).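 Further: 0% = vehicle and 100% = reference inhibitor.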 As to conditions: P. falciparum 3D7 crude extract, LDH APAD/NBT absorbance; at 2 µM; hits give high values.
Assay [4] in a line: inhibition of 3D7 malaria parasite growth – strain 3D7 (AID 2306).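 Further: 0% = DMSO wells and 100% = chloroquine plus artemisinin control wells.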 As to conditions: P. falciparum 3D7 erythrocytic growth, LDH absorbance, 72 h; at 2 µM; hits give high values.
The target in assay [5] is Calcium-dependent protein kinase 1 (Plasmodium falciparum (isolate 3D7)) (UniProt P62344). The assay can be described thus: PfCDPK1 kinase inhibitors, biochemical, TCAMS library (AID 1159585; cut-off not given, nearly all actives have IC50 up to about 0.98 µM;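 further: inhibitors leave more ATP so luminescence rises with inhibition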). The note with it: recombinant PfCDPK1, Kinase-Glo ATP depletion luminescence.
Sequence of Calcium-dependent protein kinase 1 (Plasmodium falciparum (isolate 3D7)) (P62344 whole entry, looked up): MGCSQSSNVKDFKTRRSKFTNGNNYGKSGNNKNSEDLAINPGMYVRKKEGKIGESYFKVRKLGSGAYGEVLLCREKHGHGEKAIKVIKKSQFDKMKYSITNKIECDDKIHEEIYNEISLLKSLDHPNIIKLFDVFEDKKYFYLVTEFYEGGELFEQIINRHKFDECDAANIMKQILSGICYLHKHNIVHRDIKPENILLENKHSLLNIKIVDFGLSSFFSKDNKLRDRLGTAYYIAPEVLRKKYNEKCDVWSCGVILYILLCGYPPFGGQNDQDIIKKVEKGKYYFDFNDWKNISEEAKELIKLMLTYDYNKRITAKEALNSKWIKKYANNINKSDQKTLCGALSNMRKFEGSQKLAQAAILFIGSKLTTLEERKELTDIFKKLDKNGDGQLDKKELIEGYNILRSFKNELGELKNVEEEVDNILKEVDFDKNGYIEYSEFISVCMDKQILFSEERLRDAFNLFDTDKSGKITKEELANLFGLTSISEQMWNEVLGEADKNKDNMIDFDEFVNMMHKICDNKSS
The target in assay [6] is Plasmodium falciparum protein kinase 6 (PK6, PF3D7_1337100) (UniProt Q8IDW1). The assay can be described thus: PfPK6 kinase inhibitors, biochemical, TCAMS library (AID 1159586). As to conditions: recombinant PfPK6, Kinase-Glo ATP depletion luminescence. For orientation: Kinase-Glo measures the ATP left after a reaction by luminescence.
Sequence of Plasmodium falciparum protein kinase 6 (PK6, PF3D7_1337100) (Q8IDW1 1-305): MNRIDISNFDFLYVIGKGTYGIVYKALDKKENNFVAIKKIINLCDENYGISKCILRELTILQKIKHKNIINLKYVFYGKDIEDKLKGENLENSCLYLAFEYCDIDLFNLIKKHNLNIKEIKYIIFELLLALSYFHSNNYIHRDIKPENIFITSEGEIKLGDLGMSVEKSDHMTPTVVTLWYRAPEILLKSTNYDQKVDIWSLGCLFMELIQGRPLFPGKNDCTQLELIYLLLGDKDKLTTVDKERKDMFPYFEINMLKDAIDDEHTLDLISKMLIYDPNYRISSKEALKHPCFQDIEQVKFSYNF
Assay [7] deals with Protein kinase 7 (PK7), Plasmodium falciparum 3D7 (PF3D7_0213400) (UniProt Q7YTF7). The assay can be described thus: inhibition of Plasmodium PK7 catalytic activity – biochemical, TCAMS antimalarial set, Kinase-Glo luminescence (AID 1159587). The note with it: recombinant PfPK7, Kinase-Glo ATP depletion luminescence.
Sequence of Protein kinase 7 (PK7), Plasmodium falciparum 3D7 (PF3D7_0213400) (Q7YTF7 1-343): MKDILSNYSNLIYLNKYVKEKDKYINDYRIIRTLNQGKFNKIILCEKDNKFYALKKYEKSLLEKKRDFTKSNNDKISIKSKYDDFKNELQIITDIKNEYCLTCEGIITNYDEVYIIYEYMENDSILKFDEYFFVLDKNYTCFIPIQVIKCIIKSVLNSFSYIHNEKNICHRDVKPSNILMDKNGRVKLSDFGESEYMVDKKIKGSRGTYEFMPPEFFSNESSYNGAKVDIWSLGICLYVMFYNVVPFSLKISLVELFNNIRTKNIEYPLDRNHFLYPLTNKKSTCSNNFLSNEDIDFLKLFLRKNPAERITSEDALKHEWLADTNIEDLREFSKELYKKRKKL
The target of assay [8] is Calcium-dependent protein kinase 4 (Plasmodium falciparum (isolate 3D7)) (UniProt Q8IBS5). The assay can be described thus: PfCDPK4 kinase inhibitors, biochemical, TCAMS library (AID 1159588; cut-off not given, nearly all actives have IC50 up to about 0.91 µM). As to conditions: recombinant PfCDPK4, Kinase-Glo ATP depletion luminescence.
Sequence of Calcium-dependent protein kinase 4 (Plasmodium falciparum (isolate 3D7)) (Q8IBS5 whole entry, looked up): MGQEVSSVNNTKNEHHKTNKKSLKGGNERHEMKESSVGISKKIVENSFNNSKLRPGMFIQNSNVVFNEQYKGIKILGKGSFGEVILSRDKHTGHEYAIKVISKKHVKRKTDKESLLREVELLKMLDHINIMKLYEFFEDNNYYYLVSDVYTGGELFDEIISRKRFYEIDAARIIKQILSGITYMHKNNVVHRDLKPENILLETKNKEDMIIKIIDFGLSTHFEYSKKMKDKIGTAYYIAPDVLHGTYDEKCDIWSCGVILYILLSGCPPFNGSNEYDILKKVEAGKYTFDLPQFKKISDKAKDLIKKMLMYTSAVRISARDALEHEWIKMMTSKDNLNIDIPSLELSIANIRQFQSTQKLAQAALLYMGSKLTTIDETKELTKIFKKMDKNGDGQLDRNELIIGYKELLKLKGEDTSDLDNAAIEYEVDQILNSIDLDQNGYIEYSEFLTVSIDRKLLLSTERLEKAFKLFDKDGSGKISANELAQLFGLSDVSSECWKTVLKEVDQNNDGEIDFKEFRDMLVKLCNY

Sequence of L-lactate dehydrogenase (Plasmodium falciparum (isolate CDC / Honduras)) (Q27743 whole entry, looked up): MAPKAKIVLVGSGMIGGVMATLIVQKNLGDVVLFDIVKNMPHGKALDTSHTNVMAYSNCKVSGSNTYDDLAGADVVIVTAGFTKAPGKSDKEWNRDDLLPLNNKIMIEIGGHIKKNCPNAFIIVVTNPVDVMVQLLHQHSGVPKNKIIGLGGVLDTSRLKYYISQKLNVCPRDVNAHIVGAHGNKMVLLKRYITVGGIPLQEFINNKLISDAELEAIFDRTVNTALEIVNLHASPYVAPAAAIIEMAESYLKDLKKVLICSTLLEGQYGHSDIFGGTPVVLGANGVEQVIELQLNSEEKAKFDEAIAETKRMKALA

`O=S(=O)(Nc1cc2c(cc1O)CCNCC2)c1ccc(-c2ccc(Cl)cc2)cc1`: the growth inhibition in assay [1] is 0%; in assay [4], 99% (active). Also, the results for the inhibition in assay [2] and in assay [3] were 10% and 3%, respectively. Further, the result in assay [5], in assay [6], in assay [7] and in assay [8] was inactive.
On to `CCCCN(CCCC)CCCN(CCCN(CCCC)CCCC)c1cc(C)nc(Nc2ccc3cc(Br)ccc3c2)n1`, for which the figures for the growth inhibition in assay [1] and in assay [4] were 99% (active) and 101% (active), respectively. Besides, the inhibition in assay [2] was 52% (active); in assay [3] it was 5%. Besides, the result in assay [5], in assay [6], in assay [7] and in assay [8] was inactive.
Regarding `O=C(NCC1CCN(CC2CCCCC2)C1)c1cc(-c2cccc(Cl)c2)cs1` (centres undefined), the growth inhibition is 8% in assay [1] and 85% (active) in assay [4]. Moreover, the inhibition in assay [2] is 51% (active); in assay [3], 5%. In addition, the result in assay [5], in assay [6], in assay [7] and in assay [8] was inactive.
In the case of `COc1ccc2nccc([C@@H](O)CN3CCC(NC(=O)C(c4cc5ccccc5o4)N4CCC(Cc5ccccc5)CC4)CC3)c2c1` (some centres undefined), the values for the growth inhibition in assay [1] and in assay [4] were 82% (active) and 100% (active), respectively. The figures for the inhibition in assay [2] and in assay [3] were 11% and 0%, respectively. In addition, the outcome in assay [5], in assay [6], in assay [7] and in assay [8] was inactive.
`CCOC(=O)CCc1cc(F)c(F)c(OC[C@H](O)CNC(C)(C)C(O)c2ccc3ccccc3c2)c1` (some centres undefined): the growth inhibition in assay [1] was 92% (active); in assay [4] it was 99% (active). In addition, the figures for the inhibition in assay [2] and in assay [3] were 12% and -4%, respectively. The outcome in assay [5], in assay [6], in assay [7] and in assay [8] was inactive.
On to `c1ccc2cc3c(Nc4ccc(N5CCCCCC5)cc4)ccnc3cc2c1`, for which the growth inhibition in assay [1] was 76% (active); in assay [4] it was 94% (active). For the same compound, the inhibition was 10% in assay [2] and 1% in assay [3]. In addition, the result in assay [5], in assay [6], in assay [7] and in assay [8] was inactive.
As for `CN(C)CCN1CCN(Cc2cccc(-c3csc(-c4nc5ccccc5[nH]4)c3)c2)CC1`, the growth inhibition was 97% (active) in assay [1] and 100% (active) in assay [4]. Further, the inhibition in assay [2] was 28%; in assay [3] it was -5%. Besides, the outcome in assay [5], in assay [6], in assay [7] and in assay [8] was inactive.
Turning to `Cc1cc(C(=O)NC2CCN(CC3(c4ccccc4)CCCCC3)CC2)on1`, the growth inhibition is 95% (active) in assay [1] and 97% (active) in assay [4]. The inhibition in assay [2] and in assay [3] was -3% each time. In addition, the outcome in assay [5], in assay [6], in assay [7] and in assay [8] was inactive.
With `Cc1ccc(-c2nc3ccc(C(=O)NC4CCC(N5CCCc6ccc(C#N)cc6C5)CC4)cc3[nH]2)cc1` (centres undefined), the growth inhibition is 49% in assay [1] and 101% (active) in assay [4]. In addition, the inhibition is 23% in assay [2] and -2% in assay [3]. The result in assay [5], in assay [6], in assay [7] and in assay [8] was inactive.
Take `O=C(Nc1ccc(Cl)cc1)Nc1ccc(Cn2ncc(N3CCCNCC3)c(Cl)c2=O)cc1`: the growth inhibition in assay [1] is 11%; in assay [4], 85% (active). In addition, the inhibition in assay [2] was 49%; in assay [3], 1%. Further, the result in assay [5], in assay [6], in assay [7] and in assay [8] was inactive.
With `Cc1ccc(-c2nc(N3CCN(C(=O)c4ccco4)CC3)c3ccccc3n2)cc1`, the growth inhibition in assay [1] is 75% (active); in assay [4], 90% (active). Also, the values for the inhibition in assay [2] and in assay [3] were -8% and 3%, respectively. Moreover, the result in assay [5], in assay [6], in assay [7] and in assay [8] was inactive.
For `COc1ccc(-c2cccc(NC(=O)c3cccc(Cl)c3)c2)cc1CNC(C)C`, the results for the growth inhibition in assay [1] and in assay [4] were 8% and 102% (active), respectively. Moreover, the inhibition in assay [2] was 15%; in assay [3], -2%. Besides, the outcome in assay [5], in assay [6], in assay [7] and in assay [8] was inactive.
For the compound `COc1ccc(-c2cc(C(=O)N[C@@H](CC3CCCCC3)C(=O)NCCN3CCCC3)ccc2O)cc1`, the figures for the growth inhibition in assay [1] and in assay [4] were 12% and 90% (active), respectively. The inhibition in assay [2] was 12%; in assay [3], 2%. The result in assay [5], in assay [6], in assay [7] and in assay [8] was inactive.
As to `OCCCCCCN=Cc1[nH]c(=S)sc1O`, the values for the growth inhibition in assay [1] and in assay [4] were 1% and 91% (active), respectively. For the same compound, the inhibition is 7% in assay [2] and 4% in assay [3]. Also, the outcome in assay [5], in assay [6], in assay [7] and in assay [8] was inactive.
Consider `NCCNc1ccc([N+](=O)[O-])cc1C(=O)Nc1cccc(Cl)c1`, for which the growth inhibition was 7% in assay [1] and 85% (active) in assay [4]. Besides, the inhibition is 23% in assay [2] and 4% in assay [3]. Further, the result in assay [5], in assay [6], in assay [7] and in assay [8] was inactive.
With `Nc1cc(-c2ccc3ccccc3c2)nc2ccccc12`, the growth inhibition in assay [1] is 52% (active); in assay [4], 99% (active). The inhibition in assay [2] is 19%; in assay [3], -2%. The result in assay [5], in assay [6], in assay [7] and in assay [8] was inactive.
For `Cc1ccc(NC(=O)c2ccc(-c3cc4cc(Cl)c(Cl)cc4[nH]3)cc2)cc1OCCN1CCCC1`, the results for the growth inhibition in assay [1] and in assay [4] were 90% (active) and 101% (active), respectively. Also, the inhibition is 7% in assay [2] and -6% in assay [3]. Also, the result in assay [5], in assay [6], in assay [7] and in assay [8] was inactive.
For `COc1ccc(N2CCN(CCCCNC(=O)c3ccc(NC(=O)c4cc(C(F)(F)F)cc(C(F)(F)F)c4)cc3)CC2)cc1OC`, the growth inhibition was 100% (active) in assay [1] and 101% (active) in assay [4]. The inhibition in assay [2] is 9%; in assay [3], 1%. In addition, the outcome in assay [5], in assay [6], in assay [7] and in assay [8] was inactive.

The values above are taken from PubChem BioAssay.
